Compound activity: PubChem BioAssay, several laboratories
Compounds with a hit are over-represented: about 1.8% of the library has one in this group of screens.
PfHsp40 rescue – rescue of PfHsp40-mediated yeast toxicity; S. cerevisiae expressing PfHsp40, growth rescue, ATP luminescence; 0.68% of 340,000 active; growth rescue, % at 12.5 µM; in the data active = growth rescue above about 28%, passing the limit was not always enough;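 note: yeast W303a lacking pdr1 and pdr3 grown in galactose medium; growth measured after three days at 30 °C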
PriA SSB inh – K. pneumoniae PriA-SSBct interaction inhibition | AID 1272365 | 0.6% of 430,000 active | inhibition, % at 33 µM | AlphaScreen SSBct-PriA binding, biotinylated peptide; in the data active = inhibition mostly above about 37%, no sharp cut-off; inactive = mostly below about 20%;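 note: plate controls were negative control peptide for no effect and reference peptide for full effect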
DUSP3 inh – DUSP3 (human) phosphatase inhibition; recombinant VHR phosphatase, pNPP absorbance; 0.52% of 290,000 active; P51452; inhibition, % at 13.3 µM; in the data active = inhibition above about 50%
Target sequence (P51452 whole entry, looked up): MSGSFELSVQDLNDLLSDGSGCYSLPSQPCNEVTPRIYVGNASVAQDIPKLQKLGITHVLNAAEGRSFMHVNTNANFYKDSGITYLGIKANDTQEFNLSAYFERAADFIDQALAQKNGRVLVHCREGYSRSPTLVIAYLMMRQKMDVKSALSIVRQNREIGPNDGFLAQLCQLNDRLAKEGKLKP
ugtP null kill – compounds lethal to S. aureus RN4220 ugtP deletion mutant; OD600 growth, 16 h; growth inhibition, % (no concentration beside the values); 0.54% of 330,000 active; in the data active = growth inhibition above about 68%;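 note: plate controls were untreated wells for no effect and antibiotic for full effect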
Mtb hypoxia inh – Mtb hypoxia fluorescent reporter inhibition | M. tuberculosis hypoxia-regulated fluorescent reporter, fluorescence | fluorescence inhibition, % (test concentration not listed) | 0.1% of 300,000 active; in the data active = fluorescence inhibition mostly above about 23%, no sharp cut-off; inactive = mostly below about 17%
Sa RN4220 lethal – kills Staphylococcus aureus RN4220; S. aureus RN4220 growth, OD600, 16 h; inhibition, % (no concentration beside the values); 0.33% of 330,000 active; AID 1259311; in the data active = inhibition above about 85%;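 note: plate controls were untreated cells for no effect and reference antibiotic for full effect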
* hit, by the source's call; / = no result given.

SMILES | PfHsp40 rescue | PriA SSB inh | DUSP3 inh | ugtP null kill | Mtb hypoxia inh | Sa RN4220 lethal
CN(C)CCCOC1C(C(O)CO)OC2OC(C)(C)OC21 (stereo unspecified) | / | / | / | 0.8 | -2.7 | 2.9
C/C(=C1/SC(N2CCCC2)=NC1=O)c1ccc(Br)cc1 | 1.5 | -1.7 | 2.5 | -13.2 | 75.7* | -5.4
CCOC(=O)CSc1ccc2nnc(-c3ccccn3)n2n1 | / | 90.0* | / | / | / | /
COc1ccc(C=NNC(=O)c2nc(-c3ccccc3)cc(-c3ccccc3)n2)cc1OC | / | -4.4 | / | -6.4 | 9.9 | 4.0
COc1cccc(Nc2nc(-c3cccs3)nc3ccccc23)c1 | 278.8* | -65.8 | 5.7 | 68.0 | 3.2 | 28.3
CCOC(=O)C(=NNc1cccc(C(F)(F)F)c1)N(CCOC)CCOC | / | -17.8 | / | 3.0 | -1.9 | 3.0
CN(C)CCCNCCCNC(=O)C=NO | / | -7.0 | / | -1.1 | 9.9 | 3.4
CCOC(=O)N1CCc2c(sc3c2c(=O)n(-c2ccccc2)c(=O)n3CC(=O)Nc2cc(Cl)c(OC)cc2OC)C1 | / | -10.0 | / | / | / | /
COc1ccc(-c2cc(-c3c(O)c(OC)c4occc4c3OC)[nH]n2)cc1OC | 31.5* | 32.4 | 19.2 | -7.5 | 2.7 | 9.8
O=C(C1=CC(C2CC2)CC(OCCCCO)O1)N1CCOCC1 (stereo unspecified) | / | / | / | -8.5 | -5.1 | -0.9
COc1cc(CNCCc2c[nH]c3ccccc23)ccc1OCc1ccccc1F | 1.5 | 38.5* | 16.7 | -43.8 | 3.8 | -6.8
CO[C@@]1(CNC(=O)C(=O)Nc2ccccc2SC)CCSC1 | / | -4.0 | / | / | / | /
Cc1c(Cl)cccc1NS(=O)(=O)c1ccc2c(c1)C1C=CCC1C(c1ccc(C(=O)O)cc1)N2 (stereo unspecified) | 34.8* | 23.6 | 46.4 | 37.2 | 3.2 | 41.8
Cn1c(=O)[nH]c(=O)c2c(=O)cc[nH]c21 | / | -11.0 | / | / | / | /
COc1ccc(-n2ncc3c2CC(C)(C)CC3NC(=O)CCCN2CCCC2=O)cc1 (stereo unspecified) | 0.2 | 3.3 | 56.8* | 9.4 | 5.3 | 3.8
CC(=O)OCC1=C(C(=O)O)N2C(=O)C(NC(=O)Cn3nc(C(F)F)c(Cl)c3C)C2SC1 (stereo unspecified) | 1.9 | -2.5 | 7.2 | 96.4* | / | 99.3*
O=c1[nH]c2ccccc2n1C1=CCNCC1 | -0.4 | 19.4 | 52.0* | 10.2 | 11.5 | 4.3
Cc1cccc(C)c1NC(=O)CSc1cccc2cccnc12 | / | 48.6 | / | / | / | /
NCC1(O)CCc2ccccc21 (stereo unspecified) | / | 4.0 | / | / | / | /
N#Cc1nc(COc2ccc(F)cc2)oc1N1CCCCC1 | 0.8 | 16.9 | 9.1 | -0.2 | 7.0 | 1.4
O=C(Nc1cc(N2CCN(c3ccccc3)CC2)ncn1)c1ccccc1Cl | / | -6.0 | / | / | / | /
CC(C)(C)NC(=S)Nc1ccc(Nc2ccccc2)cc1 | 1.2 | 51.8* | 53.4* | -13.0 | -4.0 | -0.2
ON=C(c1ccccc1)C(O)c1ccccc1 (stereo unspecified) | / | -2.8 | / | 1.7 | 14.4 | 1.4
CC1Cc2ccccc2N1C(=O)CON=Cc1ccccc1OC(F)F (stereo unspecified) | / | -0.2 | / | 4.4 | 3.2 | 2.2
Cc1cccc(NC(=O)NCc2ccc3c(c2)cc(C)n3C)c1 | 0.7 | 45.9* | 23.6 | 3.5 | 9.8 | 2.9
SMILES | PfHsp40 rescue | PriA SSB inh | DUSP3 inh | ugtP null kill | Mtb hypoxia inh | Sa RN4220 lethal
O=c1c(-c2c(O)cc(O)c3c(=O)cc(-c4ccc(O)cc4)oc23)c(-c2ccc(O)cc2)oc2cc(O)cc(O)c12 | 104.8* | 1.8 | 22.0 | 14.0 | / | -2.1
CCCC1S/C(=N/N=Cc2ccco2)NC1=O (stereo unspecified) | / | / | / | -2.1 | 11.5 | 3.8
O=C(Cn1[nH]c(=O)ccc1=O)Nc1nc(-c2ccccn2)cs1 | / | 97.3* | / | / | / | /
Clc1ccc(CCC(Cn2ccnc2)Sc2c(Cl)cccc2Cl)cc1 (stereo unspecified) | 119.9* | 3.4 | / | 98.0* | / | 98.9*
O=C(C=Cc1cccc(O)c1)c1ccccc1O | 383.0* | -3.9 | / | -7.7 | -8.0 | 0.3
CC1=C(C)/C(=N\OS(=O)(=O)c2ccc(C)cc2)C=CC1=O | 424.4* | / | -1.5 | / | / | /
COc1ccc(CNC(=O)Nc2cccc(Cl)c2)cc1 | -1.3 | -13.1 | 26.4 | -2.9 | -4.1 | -3.9
COc1ccccc1NS(=O)(=O)c1cc(NC(=O)Nc2ccccc2)ccc1N1CCCCC1 | 45.8* | -2.0 | 11.5 | -13.2 | -4.6 | -4.7
CC(C)(C)P(=O)(NCc1ccccc1)c1ccccc1 (stereo unspecified) | 53.1* | -6.0 | 3.9 | 10.3 | -7.2 | 6.4
Cc1ccc(C(=O)CC(=O)c2ccccc2C)c(O)c1 | 2.7 | 10.4 | 12.5 | 87.1* | 0.1 | 82.7
CCC(Sc1nc(N)c(NC(=O)c2ccco2)c(=O)[nH]1)C(=O)OC (stereo unspecified) | / | -25.0 | / | / | / | /
O=C(NNC(=O)c1cc(Cl)ccc1O)c1cccc(S(=O)(=O)N2CCOCC2)c1 | 474.8* | -1.6 | / | 0.4 | -0.4 | 10.6
Cn1c(C(C#N)C(=NS(=O)(=O)c2cccs2)c2ccccc2)nc2ccccc21 (stereo unspecified) | / | -7.7 | / | 10.7 | 7.1 | 7.2
CC(=O)c1ccc(Nc2nc(-c3cccnc3)cs2)cc1 | 0.9 | -9.3 | 7.9 | 2.4 | -8.0 | 1.1
CCN(CC)C(=S)SCC(=O)Nc1c(Cl)cccc1Cl | / | -9.0 | / | / | / | /
O=C(Nc1nnc(C2CCC2)s1)c1ccccn1 | / | 101.8* | / | / | / | /
CC(=O)n1cc(C=NNC(=O)c2ccccc2Cl)c2ccccc21 | / | 3.4 | / | 4.1 | 13.2 | 3.6
Cn1cccc1-c1cc(C(=O)N/N=C/c2cc(Br)ccc2O)[nH]n1 | 124.6* | / | 38.4 | / | / | /
CCOc1ccc(OCC(=O)N2CCN(c3nccn3-c3ccc(C)cc3)CC2)cc1 | / | 60.0* | / | / | / | /
COc1ccc(NC(=O)CSc2nc3ccccc3n2-c2ccccc2)c([N+](=O)[O-])c1 | -1.1 | 41.7* | 4.7 | -16.2 | 7.2 | 4.5
NC(N)=Nc1ccc(C=C2C=Cc3ccccc32)cc1 | 1.1 | 41.9* | / | / | / | /
COc1ccc(C=NNS(=O)(=O)c2ccc(Cl)cc2)cc1COc1ccccc1[N+](=O)[O-] | / | 2.0 | / | 18.1 | / | 14.7
CCOC(=O)C1C2COc3ccccc3C2N2C(=O)C(CO)NC(=O)[C@@]12C (stereo partly specified) | / | / | / | 3.6 | 14.0 | 6.4
COc1ccc(C(=O)N2C(=S)C(c3ccccc3)=NC23CCC(C)CC3)cc1OC (stereo unspecified) | / | 37.0* | / | / | / | /
O=C(/C=C/c1ccco1)NC(=S)Nc1ccccc1N1CCCC1 | 58.9* | 21.8 | 56.3* | 98.6* | -1.1 | -1.9
COC(=O)c1ccc(Cn2nc(C3CC3)c3cnn(-c4ccccc4C)c3c2=O)o1 | / | 0.0 | / | / | / | /
O=C(Nc1ccc(Nc2ccc(-n3cccn3)nn2)cc1)c1ccco1 | / | 89.0* | / | / | / | /
CC1(C)Cc2cccc(OCc3ccc(C(=O)N4CCc5ccccc54)cc3)c2O1 | / | -2.0 | / | / | / | /
